For 37 molecules, outcome and Potency results are on record in PubChem BioAssay (Tox21).

Records with an inconclusive call do not appear. Entries that show only a call come without a potency. Active and inactive are the calls of the source. Unless noted, calls follow the shape of the dose curve; as a rule, active = well fitted curve in the direction sought with a large enough effect in the repeat runs; inconclusive = weak or mixed curves; inactive = no such curve, though single readings can be large; an effect the other way counts as inactive or inconclusive.

Peroxisome proliferator-activated receptor gamma (Homo sapiens), sequence (P37231 whole entry, looked up): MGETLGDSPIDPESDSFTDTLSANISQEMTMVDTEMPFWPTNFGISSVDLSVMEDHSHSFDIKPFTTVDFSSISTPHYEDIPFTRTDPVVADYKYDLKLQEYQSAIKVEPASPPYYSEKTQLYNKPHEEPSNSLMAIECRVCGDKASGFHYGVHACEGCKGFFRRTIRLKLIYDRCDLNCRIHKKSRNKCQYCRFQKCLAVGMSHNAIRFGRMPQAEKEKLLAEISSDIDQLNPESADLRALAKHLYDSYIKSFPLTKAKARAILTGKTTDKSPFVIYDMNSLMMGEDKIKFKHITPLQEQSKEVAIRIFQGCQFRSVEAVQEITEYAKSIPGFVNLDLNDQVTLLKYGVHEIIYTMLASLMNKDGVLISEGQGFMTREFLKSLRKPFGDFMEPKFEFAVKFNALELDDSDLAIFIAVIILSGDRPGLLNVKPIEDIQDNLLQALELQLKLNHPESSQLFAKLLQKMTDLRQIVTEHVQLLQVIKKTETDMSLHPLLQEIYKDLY

Tested on in one assay: not listed separately
Nature of the assay: qHTS assay to identify small molecule that activate the aryl hydrocarbon receptor (AhR) signaling pathway - cell viability counter screen (AID 743086).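 Also: HepG2 liver cells carrying the AhR DRE luciferase reporter; nearly all actives have a fitted effect of over 45% in size.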 The note with it: HepG2-AhR-luc viability, CellTiter-Fluor, 24 h; series mostly up to 70.3 µM. A digest of the protocol:
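HepG2-AhR-luc (HG2L7.5c1) cells, 4000/well, treated 24 h at 37 C with compound; viability measured as CellTiter-Fluor fluorescence after 30 min in the same wells as the luciferase read.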
(In general: In qHTS, concentration-response curves come from the screen itself.)
Turning to `CC(C=O)Cc1ccc2c(c1)OCO2` (configuration not stated), the call was inactive.

For `CC1CCC(=O)O1` (configuration not stated), the call was inactive.

Consider `O=C(CCN1CC1)OCC(CO)(COC(=O)CCN1CC1)COC(=O)CCN1CC1`, for which the molecule was classed as inactive.

`CC1(C(=O)Nc2ccc(O)c(Cl)c2Cl)CCCCC1`: the molecule was classed as inactive.

On to `CCNc1nc(NC(C)C)nc(OC)n1`, for which the molecule was called inactive.

As to `NC1=NC(=O)C(c2ccccc2)O1` (configuration not stated), the call was inactive.

For the molecule `O=S(=O)(O)C(F)(F)C(F)(F)C(F)(F)C(F)(F)C(F)(F)C(F)(F)F`, the result was inactive.

On to `O=C(NCO)NCO`, for which the call was inactive.

For the molecule `CCCCC(=O)Cl`, the molecule was classed as inactive.

As to `CCC#N`, the call was inactive.

Regarding `O=[N+]([O-])c1cc(Cl)c(Cl)c(Cl)c1`, the call was inactive.

Take `CCOP(=S)(Oc1cnc(C(C)(C)C)nc1)OC(C)C` (configuration not stated): the call was inactive.

On to `CC(C)(C)NCC(O)c1cc(Cl)c(N)c(Cl)c1` (configuration not stated), for which the result was inactive.

`CCOC(=O)/C=C(C)/C=C/C[C@@H](C)CCCC(C)C`: the molecule was called inactive.

Turning to `CN1C[C@@H](NS(=O)(=O)N(C)C)C[C@@H]2c3cccc4c3c(cn4C)C[C@H]21`, the result was inactive.

For `COC(=O)COc1ccc(Cl)cc1Cl`, the molecule was called inactive.

Another assay addresses Peroxisome proliferator-activated receptor gamma (Homo sapiens) (UniProt P37231). Nature of the assay: qHTS assay to identify small molecule agonists of the peroxisome proliferator-activated receptor gamma (PPARg) signaling pathway (AID 743094; active = well fitted activation curve with a large enough effect in the signal ratio in the repeat runs, not every such curve was filed as active; the % refers to the signal ratio). The following applies: HEK293H PPARg-UAS-bla, beta-lactamase FRET ratio, 17 h; series mostly up to 57 µM. The method, boiled down:
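GeneBLAzer PPARg UAS-bla HEK293H cells were plated, rested 5 h, then exposed to compounds for 17 h at 37C. Beta-lactamase activity was read by LiveBLAzer B/G FRET substrate fluorescence after 1 h at room temperature.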
For the molecule `CC(C=O)Cc1ccc2c(c1)OCO2` (configuration not stated), the outcome was inactive.

Take `O=C(CCN1CC1)OCC(CO)(COC(=O)CCN1CC1)COC(=O)CCN1CC1`: the outcome was inactive.

Consider `Fc1ccc(C2(Cn3cncn3)OC2c2ccccc2Cl)cc1` (configuration not stated), for which the outcome was inactive.

`CCNc1nc(NC(C)C)nc(OC)n1`: the outcome was inactive.

With `O=S(=O)(O)C(F)(F)C(F)(F)C(F)(F)C(F)(F)C(F)(F)C(F)(F)F`, the outcome was inactive.

With `COP(=S)(OC)Oc1ccc(S(N)(=O)=O)cc1`, the outcome was inactive.

Take `O=C(NCO)NCO`: the outcome was inactive.

For `O=[N+]([O-])c1cc(Cl)c(Cl)c(Cl)c1`, the outcome was inactive.

`CCOP(=S)(Oc1cnc(C(C)(C)C)nc1)OC(C)C` (configuration not stated): the result was inactive.

`CC(C)(C)NCC(O)c1cc(Cl)c(N)c(Cl)c1` (configuration not stated): the outcome was inactive.

As for `CCN(CC)CCOC(=O)C(C)(c1ccccc1)c1ccccc1`, the outcome was inactive.

Another assay has the same target. Nature of the assay: qHTS assay to identify small molecule antagonists of the peroxisome proliferator-activated receptor gamma (PPARg) signaling pathway (AID 743191; calls by dose curve; also: nearly all actives have a fitted effect of over 30% in size; also: potency is read from the fitted curve at half-maximal effect). The note with it: HEK293H PPARg-UAS-bla, beta-lactamase ratio, antagonist, 17 h; series mostly up to 62.6 µM. A digest of the protocol:
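GeneBLAzer PPARg UAS-bla HEK293H cells, 5 h post-plating, exposed to compounds 17 h at 37C. LiveBLAzer B/G FRET substrate added for 1 h at room temperature; beta-lactamase reporter read by fluorescence intensity.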
As for `CC1=C(C(=O)O)N2C(=O)[C@@H](N)[C@H]2SC1`, the Potency entry was “inactive”.

`O=C(CCN1CC1)OCC(CO)(COC(=O)CCN1CC1)COC(=O)CCN1CC1`: the Potency result was “inactive”.

On to `CC(C(O)c1ccccc1)N(C)C/C=C/c1ccccc1` (configuration not stated), for which the Potency entry was “inactive”.

`CC1(C(=O)Nc2ccc(O)c(Cl)c2Cl)CCCCC1`: the Potency result is “inactive”.

Turning to `CCOC(=O)C(c1c(O)c2ccccc2oc1=O)c1c(O)c2ccccc2oc1=O`, the Potency was 7.5 µM (active).

Turning to `CC1COC2(c3ccccc3Cl)c3cc(Cl)ccc3NC(=O)CN12` (configuration not stated), the Potency entry is “inactive”.

Regarding `COc1cccc(C(=O)NN(C(=O)c2cc(C)cc(C)c2)C(C)(C)C)c1C`, the Potency result is “inactive”.

Regarding `O=S(=O)(O)C(F)(F)C(F)(F)C(F)(F)C(F)(F)C(F)(F)C(F)(F)F`, the Potency result is “inactive”.

As to `CN1CCC(N(Cc2ccccc2)c2ccccc2)CC1`, the Potency entry is “inactive”.

For the molecule `Clc1ccccc1N1CCNCC1`, the Potency result is “inactive”.

For `COP(=S)(OC)Oc1ccc(S(N)(=O)=O)cc1`, the Potency result is “inactive”.

As to `O=C(NCO)NCO`, the Potency entry was “inactive”.

As for `Fc1cc(Br)ccc1CBr`, the Potency entry is “inactive”.

Take `CCOP(=S)(Oc1cnc(C(C)(C)C)nc1)OC(C)C` (configuration not stated): the Potency result is “inactive”.

For `CC(C)(C)NCC(O)c1cc(Cl)c(N)c(Cl)c1` (configuration not stated), the Potency entry is “inactive”.

As to `CCC(=O)C(CCN(C)C)(c1ccccc1)c1ccccc1`, the Potency result was “inactive”.

Consider `ClCCCN1CCN(c2cccc(Cl)c2)CC1`, for which the Potency result was “inactive”.

As to `CCN(CC)CCOC(=O)C(C)(c1ccccc1)c1ccccc1`, the Potency result was “inactive”.

Tested on in another assay: not listed separately
Put plainly: qHTS assay to identify small molecule antagonists of the peroxisome proliferator-activated receptor gamma (PPARg) signaling pathway - cell viability counter screen (AID 743194). Also: nearly all actives have a fitted effect of over 55% in size. Also: potency is read from the fitted curve at half-maximal effect. The following applies: PPARg-bla HEK293H viability, CellTiter-Glo luminescence, 17 h; Potency: co-treated with 50 nM rosiglitazone; series mostly up to 62.6 µM. A digest of the protocol: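 Cytotoxicity counter screen in PPARg-bla HEK293H cells, same wells as reporter assay. Compounds plus 50 nM rosiglitazone (final) for 17 h at 37 C, then viability read by CellTiter-Glo luminescence.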
As to `CC(C=O)Cc1ccc2c(c1)OCO2` (configuration not stated), the Potency result is “inactive”.

Consider `c1ccc(N2CCNCC2)cc1`, for which the Potency entry was “inactive”.

As to `C[C@]12CC[C@H]3[C@@H](CCC4=CC(=O)CC[C@@]43C)[C@@H]1CC[C@@H]2C(=O)O`, the Potency result was “inactive”.

For `CC1CCC(=O)O1` (configuration not stated), the Potency entry was “inactive”.

Consider `CC1=C(C(=O)O)N2C(=O)[C@@H](N)[C@H]2SC1`, for which the Potency entry is “inactive”.

As for `O=C(CCN1CC1)OCC(CO)(COC(=O)CCN1CC1)COC(=O)CCN1CC1`, the Potency entry was “inactive”.

Consider `Fc1ccc(C2(Cn3cncn3)OC2c2ccccc2Cl)cc1` (configuration not stated), for which the Potency entry was “inactive”.

With `CC(C(O)c1ccccc1)N(C)C/C=C/c1ccccc1` (configuration not stated), the Potency entry is “inactive”.

Turning to `CC1(C(=O)Nc2ccc(O)c(Cl)c2Cl)CCCCC1`, the Potency result is “inactive”.

On to `O=C(Nc1ccccc1)N(Cc1ccc(Cl)cc1)C1CCCC1`, for which the Potency was 21.9 µM (active).

Regarding `O=C1CN2CCOC2(c2ccccc2Cl)c2cc(Cl)ccc2N1` (configuration not stated), the Potency entry was “inactive”.

For `CCNc1nc(NC(C)C)nc(OC)n1`, the Potency result was “inactive”.

For the molecule `NC1=NC(=O)C(c2ccccc2)O1` (configuration not stated), the Potency result was “inactive”.

Take `CCOC(=O)C1(c2ccccc2)CCN(CCc2ccc(N)cc2)CC1`: the Potency result is “inactive”.

Take `CCOC(=O)C(c1c(O)c2ccccc2oc1=O)c1c(O)c2ccccc2oc1=O`: the Potency result is “inactive”.

As for `CC1COC2(c3ccccc3Cl)c3cc(Cl)ccc3NC(=O)CN12` (configuration not stated), the Potency result is “inactive”.

As for `COc1cccc(C(=O)NN(C(=O)c2cc(C)cc(C)c2)C(C)(C)C)c1C`, the Potency entry is “inactive”.

As to `CN1CCC(N(Cc2ccccc2)c2ccccc2)CC1`, the Potency entry was “inactive”.

Regarding `Clc1ccccc1N1CCNCC1`, the Potency result was “inactive”.

With `COP(=S)(OC)Oc1ccc(S(N)(=O)=O)cc1`, the Potency entry is “inactive”.

With `O=C(NCO)NCO`, the Potency result is “inactive”.

As for `Fc1cc(Br)ccc1CBr`, the Potency result is “inactive”.

With `O=C1OC(CCN2CCCCC2)OC1(c1ccccc1)c1ccccc1` (configuration not stated), the Potency result is “inactive”.

Turning to `Nc1c(Br)cc([N+](=O)[O-])cc1[N+](=O)[O-]`, the Potency result was “inactive”.

Consider `CCC#N`, for which the Potency result was “inactive”.

As for `O=[N+]([O-])c1cc(Cl)c(Cl)c(Cl)c1`, the Potency entry is “inactive”.

On to `CC(C)(C)NCC(O)c1cc(Cl)c(N)c(Cl)c1` (configuration not stated), for which the Potency result was “inactive”.

For the molecule `CCC(=O)C(CCN(C)C)(c1ccccc1)c1ccccc1`, the Potency result is “inactive”.

With `CN1C[C@@H](NS(=O)(=O)N(C)C)C[C@@H]2c3cccc4c3c(cn4C)C[C@H]21`, the Potency result was “inactive”.

Take `CCN(CC)CCOC(=O)C(C)(c1ccccc1)c1ccccc1`: the Potency entry is “inactive”.

As to `CC(C(=O)c1ccccc1)N(C)C` (configuration not stated), the Potency result is “inactive”.

For the molecule `COC(=O)COc1ccc(Cl)cc1Cl`, the Potency result was “inactive”.
